Holding throughout (assay): DAPPL (digital affinity profiling via proximity ligation, sequencing); 10 mM Tris-HCl pH 7.5, 50 mM NaCl, 1 mM DTT, 4% glycerol, room temperature, 30 min; GST-TFs on glutathione beads, 16-mer random dsDNA library, 0.1% formaldehyde crosslink after washing; high values mean tight binding
One test addresses T1, FEV (Homo sapiens, UniProt Q99581 1-238).
T1 sequence: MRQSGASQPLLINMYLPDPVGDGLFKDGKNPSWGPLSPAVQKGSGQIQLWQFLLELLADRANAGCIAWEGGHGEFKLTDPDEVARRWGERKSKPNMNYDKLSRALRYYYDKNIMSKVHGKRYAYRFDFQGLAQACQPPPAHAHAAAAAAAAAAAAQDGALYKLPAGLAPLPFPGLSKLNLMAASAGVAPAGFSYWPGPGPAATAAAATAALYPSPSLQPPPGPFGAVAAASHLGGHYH
Conditions: protein: recombinant; tags: N-terminal GST; dsDNA, one strand shown. A digest of the protocol: (§1)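 Human transcription factors were made in yeast as GST fusions, captured on glutathione beads and barcoded with DNA. With a tag-only sample included, the pool was incubated with 200 nmole of a random double-stranded 16-mer DNA library in Tris/NaCl/DTT/glycerol buffer at room temperature for 30 min, then crosslinked with 0.1% formaldehyde after washing, ligated by proximity, amplified and sequenced. For binding signal, each hexamer's read frequency for a factor is divided by its frequency for the tag-only sample.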

The next test addresses ETV5 (Homo sapiens, UniProt P41161 1-510). Conditions: protein: recombinant; tags: N-terminal GST; dsDNA, one strand shown. A digest of the protocol: as §1
A further test has as its target HSF1 (Homo sapiens, UniProt Q00613 1-529). The settings on record: protein: recombinant; tags: N-terminal GST; chain copies: 3; dsDNA, one strand shown. A digest of the protocol: as §1
For another test, the target named is T2, SPIC (Homo sapiens, UniProt Q8N5J4 1-248).
T2 sequence: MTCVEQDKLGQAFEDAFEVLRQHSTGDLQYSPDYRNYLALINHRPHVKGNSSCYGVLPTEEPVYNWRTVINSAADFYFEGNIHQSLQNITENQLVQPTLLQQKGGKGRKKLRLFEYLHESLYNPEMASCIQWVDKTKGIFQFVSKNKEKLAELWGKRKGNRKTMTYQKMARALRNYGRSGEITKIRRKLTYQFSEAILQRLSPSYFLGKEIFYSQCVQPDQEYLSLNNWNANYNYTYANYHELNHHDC
Conditions: protein: recombinant; tags: N-terminal GST; dsDNA, one strand shown. A digest of the protocol:
as §1

A further test addresses ELF4 (Homo sapiens, UniProt Q99607 1-663). Conditions: protein: recombinant; tags: N-terminal GST; dsDNA, one strand shown. A digest of the protocol:
as §1

Another test addresses T3, ELK4 (Homo sapiens, UniProt P28324-2 1-405).
T3 sequence: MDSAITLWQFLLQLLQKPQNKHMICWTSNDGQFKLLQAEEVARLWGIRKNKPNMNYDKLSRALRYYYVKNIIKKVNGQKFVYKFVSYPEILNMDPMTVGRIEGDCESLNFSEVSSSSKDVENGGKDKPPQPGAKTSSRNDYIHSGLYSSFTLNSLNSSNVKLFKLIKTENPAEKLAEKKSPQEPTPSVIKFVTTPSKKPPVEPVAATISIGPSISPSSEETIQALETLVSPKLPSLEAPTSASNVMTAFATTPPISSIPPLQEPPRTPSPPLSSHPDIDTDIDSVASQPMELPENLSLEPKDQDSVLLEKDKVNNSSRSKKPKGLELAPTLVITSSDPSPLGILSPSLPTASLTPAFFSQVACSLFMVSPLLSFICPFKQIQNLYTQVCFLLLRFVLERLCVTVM
Conditions: protein: recombinant; tags: N-terminal GST; dsDNA, one strand shown. A digest of the protocol:
as §1

The next test concerns the target T4, ETV2 (Homo sapiens, UniProt O00321 1-342).
T4 sequence: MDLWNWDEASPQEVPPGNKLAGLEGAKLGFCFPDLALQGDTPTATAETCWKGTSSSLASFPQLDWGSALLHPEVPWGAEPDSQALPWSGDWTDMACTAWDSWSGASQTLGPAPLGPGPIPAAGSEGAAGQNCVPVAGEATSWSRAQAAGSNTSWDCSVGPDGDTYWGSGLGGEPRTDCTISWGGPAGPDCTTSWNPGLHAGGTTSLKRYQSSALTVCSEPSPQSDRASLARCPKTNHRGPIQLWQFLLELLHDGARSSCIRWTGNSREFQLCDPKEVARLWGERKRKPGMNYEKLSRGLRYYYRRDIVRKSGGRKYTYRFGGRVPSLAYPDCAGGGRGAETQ
The settings on record: protein: recombinant; tags: N-terminal GST; dsDNA, one strand shown. A digest of the protocol:
as §1

Another test addresses T5, ELF3 (Homo sapiens, UniProt P78545 1-371).
T5 sequence: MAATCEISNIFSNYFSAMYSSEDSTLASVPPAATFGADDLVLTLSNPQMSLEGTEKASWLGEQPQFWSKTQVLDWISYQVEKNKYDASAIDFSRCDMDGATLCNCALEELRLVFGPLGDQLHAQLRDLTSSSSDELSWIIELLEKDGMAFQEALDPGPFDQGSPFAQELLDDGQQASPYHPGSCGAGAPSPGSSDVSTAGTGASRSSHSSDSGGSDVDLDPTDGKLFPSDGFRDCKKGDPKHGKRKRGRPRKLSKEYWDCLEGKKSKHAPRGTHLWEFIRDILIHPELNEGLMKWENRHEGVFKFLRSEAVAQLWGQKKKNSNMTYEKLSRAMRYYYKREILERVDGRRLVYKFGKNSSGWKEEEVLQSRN
Conditions: protein: recombinant; tags: N-terminal GST; dsDNA, one strand shown. A digest of the protocol:
as §1

Another test concerns the target CRX (Homo sapiens, UniProt O43186 1-299). The settings on record: protein: recombinant; tags: N-terminal GST; dsDNA, one strand shown. A digest of the protocol:
as §1

The target of a further test is ETV1 (Homo sapiens, UniProt P50549 1-477). The settings on record: protein: recombinant; tags: N-terminal GST; dsDNA, one strand shown. A digest of the protocol:
as §1

A further test has as its target T6, ERF (Homo sapiens, UniProt P50548 1-548).
T6 sequence: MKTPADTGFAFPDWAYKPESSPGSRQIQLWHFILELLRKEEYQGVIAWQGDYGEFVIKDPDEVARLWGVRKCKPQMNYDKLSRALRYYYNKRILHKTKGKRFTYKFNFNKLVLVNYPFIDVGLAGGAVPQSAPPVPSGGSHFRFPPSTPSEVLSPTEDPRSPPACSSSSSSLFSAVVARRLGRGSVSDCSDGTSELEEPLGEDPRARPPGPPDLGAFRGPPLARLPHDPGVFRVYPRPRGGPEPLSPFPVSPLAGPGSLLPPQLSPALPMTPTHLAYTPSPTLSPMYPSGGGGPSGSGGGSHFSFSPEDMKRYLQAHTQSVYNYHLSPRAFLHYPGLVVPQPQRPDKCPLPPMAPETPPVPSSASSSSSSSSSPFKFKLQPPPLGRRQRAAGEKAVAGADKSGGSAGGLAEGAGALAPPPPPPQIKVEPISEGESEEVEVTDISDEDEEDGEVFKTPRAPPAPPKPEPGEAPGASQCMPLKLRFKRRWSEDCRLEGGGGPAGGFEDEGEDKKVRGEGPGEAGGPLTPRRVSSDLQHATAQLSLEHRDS
Conditions: protein: recombinant; tags: N-terminal GST; dsDNA, one strand shown. A digest of the protocol: as §1

A further test addresses T7, ETV3L (Homo sapiens, UniProt Q6ZN32 1-361).
T7 sequence: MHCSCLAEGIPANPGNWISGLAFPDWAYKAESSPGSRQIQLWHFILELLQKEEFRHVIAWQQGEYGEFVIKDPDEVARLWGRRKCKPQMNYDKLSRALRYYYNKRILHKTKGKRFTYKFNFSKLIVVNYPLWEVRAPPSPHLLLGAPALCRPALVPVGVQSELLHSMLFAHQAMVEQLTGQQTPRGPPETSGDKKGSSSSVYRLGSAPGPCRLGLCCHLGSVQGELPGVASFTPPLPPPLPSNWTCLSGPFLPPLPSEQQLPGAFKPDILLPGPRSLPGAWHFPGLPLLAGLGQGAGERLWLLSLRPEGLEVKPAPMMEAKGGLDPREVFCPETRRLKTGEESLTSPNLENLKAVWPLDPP
Conditions: protein: recombinant; tags: N-terminal GST; dsDNA, one strand shown. A digest of the protocol: as §1

A further test addresses T8, ETS2 (Homo sapiens, UniProt P15036 1-469).
T8 sequence: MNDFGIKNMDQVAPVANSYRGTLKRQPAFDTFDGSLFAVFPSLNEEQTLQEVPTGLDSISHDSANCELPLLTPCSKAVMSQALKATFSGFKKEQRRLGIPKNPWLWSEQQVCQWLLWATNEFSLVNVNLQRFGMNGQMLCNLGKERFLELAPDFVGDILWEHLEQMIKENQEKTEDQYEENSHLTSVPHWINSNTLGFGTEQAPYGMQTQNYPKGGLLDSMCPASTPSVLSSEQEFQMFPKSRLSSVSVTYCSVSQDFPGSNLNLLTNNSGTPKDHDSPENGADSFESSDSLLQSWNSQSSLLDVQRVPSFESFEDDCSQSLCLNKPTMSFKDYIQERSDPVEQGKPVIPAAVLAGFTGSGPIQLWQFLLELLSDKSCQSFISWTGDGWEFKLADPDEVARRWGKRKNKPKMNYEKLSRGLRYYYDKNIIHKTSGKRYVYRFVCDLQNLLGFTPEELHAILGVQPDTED
Conditions: protein: recombinant; tags: N-terminal GST; dsDNA, one strand shown. A digest of the protocol: as §1

A further test concerns the target T9, SPDEF (Homo sapiens, UniProt O95238 1-335).
T9 sequence: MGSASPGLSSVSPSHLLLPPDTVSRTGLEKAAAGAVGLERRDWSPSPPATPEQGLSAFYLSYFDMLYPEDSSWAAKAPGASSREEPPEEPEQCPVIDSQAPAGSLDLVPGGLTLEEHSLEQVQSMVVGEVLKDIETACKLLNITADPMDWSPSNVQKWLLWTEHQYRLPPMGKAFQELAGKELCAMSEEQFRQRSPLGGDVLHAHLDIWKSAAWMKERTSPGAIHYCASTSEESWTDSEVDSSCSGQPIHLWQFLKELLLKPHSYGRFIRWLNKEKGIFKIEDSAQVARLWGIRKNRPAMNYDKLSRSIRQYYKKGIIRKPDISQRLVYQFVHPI
The settings on record: protein: recombinant; tags: N-terminal GST; dsDNA, one strand shown. A digest of the protocol:
as §1

For a further test, the target named is T10, ETV7 (Homo sapiens, UniProt Q9Y603 1-341).
T10 sequence: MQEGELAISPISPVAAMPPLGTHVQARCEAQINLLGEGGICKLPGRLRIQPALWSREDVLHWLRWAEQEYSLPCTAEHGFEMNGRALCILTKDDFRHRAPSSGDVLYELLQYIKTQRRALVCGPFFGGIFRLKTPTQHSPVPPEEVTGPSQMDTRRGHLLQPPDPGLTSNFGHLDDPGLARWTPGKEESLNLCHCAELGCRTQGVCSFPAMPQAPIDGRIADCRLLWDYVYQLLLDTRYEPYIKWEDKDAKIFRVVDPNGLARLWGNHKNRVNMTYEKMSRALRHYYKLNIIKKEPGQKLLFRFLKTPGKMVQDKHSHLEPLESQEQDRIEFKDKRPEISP
Conditions: protein: recombinant; tags: N-terminal GST; dsDNA, one strand shown. A digest of the protocol:
as §1

Another test deals with T11, ELF5 (Homo sapiens, UniProt Q9UKW6-2 1-255).
T11 sequence: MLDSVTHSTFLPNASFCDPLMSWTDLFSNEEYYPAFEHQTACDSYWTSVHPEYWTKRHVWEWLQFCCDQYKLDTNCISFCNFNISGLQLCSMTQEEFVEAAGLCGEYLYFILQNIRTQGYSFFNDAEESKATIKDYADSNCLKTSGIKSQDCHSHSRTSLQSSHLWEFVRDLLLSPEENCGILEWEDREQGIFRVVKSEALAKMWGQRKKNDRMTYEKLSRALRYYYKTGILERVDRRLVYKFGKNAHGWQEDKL
Conditions: protein: recombinant; tags: N-terminal GST; dsDNA, one strand shown. A digest of the protocol:
as §1

For a further test, the target named is T12, ETV3 (Homo sapiens, UniProt P41162-2 1-143).
T12 sequence: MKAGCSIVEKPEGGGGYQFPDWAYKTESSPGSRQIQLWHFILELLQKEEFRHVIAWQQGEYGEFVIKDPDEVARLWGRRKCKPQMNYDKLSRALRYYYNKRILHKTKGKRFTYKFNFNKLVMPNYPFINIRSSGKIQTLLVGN
Conditions: protein: recombinant; tags: N-terminal GST; dsDNA, one strand shown. A digest of the protocol:
as §1

Another test concerns the target ETV6 (Homo sapiens, UniProt P41212 1-452). The settings on record: protein: recombinant; tags: N-terminal GST; dsDNA, one strand shown. A digest of the protocol:
as §1

CRX, sequence (O43186 whole entry): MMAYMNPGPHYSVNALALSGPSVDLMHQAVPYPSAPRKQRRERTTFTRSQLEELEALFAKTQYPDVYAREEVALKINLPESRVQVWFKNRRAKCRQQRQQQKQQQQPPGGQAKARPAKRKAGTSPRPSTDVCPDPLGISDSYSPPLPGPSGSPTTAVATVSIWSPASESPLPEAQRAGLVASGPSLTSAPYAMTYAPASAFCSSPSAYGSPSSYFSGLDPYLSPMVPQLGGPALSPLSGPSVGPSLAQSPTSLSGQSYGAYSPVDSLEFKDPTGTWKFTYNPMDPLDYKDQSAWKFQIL
ETV6, sequence (P41212 whole entry): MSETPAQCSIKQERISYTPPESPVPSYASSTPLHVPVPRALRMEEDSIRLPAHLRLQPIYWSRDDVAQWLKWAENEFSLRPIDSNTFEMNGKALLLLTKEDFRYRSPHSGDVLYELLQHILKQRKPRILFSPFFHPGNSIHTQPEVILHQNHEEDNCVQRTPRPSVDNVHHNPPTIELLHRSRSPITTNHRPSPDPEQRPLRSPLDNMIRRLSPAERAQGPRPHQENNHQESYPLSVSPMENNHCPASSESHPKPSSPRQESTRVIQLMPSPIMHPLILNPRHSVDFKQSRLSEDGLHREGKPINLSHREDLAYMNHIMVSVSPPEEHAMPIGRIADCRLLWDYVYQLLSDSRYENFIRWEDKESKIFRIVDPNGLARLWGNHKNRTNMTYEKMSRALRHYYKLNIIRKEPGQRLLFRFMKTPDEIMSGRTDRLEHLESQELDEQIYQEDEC
ETV1, sequence (P50549 whole entry): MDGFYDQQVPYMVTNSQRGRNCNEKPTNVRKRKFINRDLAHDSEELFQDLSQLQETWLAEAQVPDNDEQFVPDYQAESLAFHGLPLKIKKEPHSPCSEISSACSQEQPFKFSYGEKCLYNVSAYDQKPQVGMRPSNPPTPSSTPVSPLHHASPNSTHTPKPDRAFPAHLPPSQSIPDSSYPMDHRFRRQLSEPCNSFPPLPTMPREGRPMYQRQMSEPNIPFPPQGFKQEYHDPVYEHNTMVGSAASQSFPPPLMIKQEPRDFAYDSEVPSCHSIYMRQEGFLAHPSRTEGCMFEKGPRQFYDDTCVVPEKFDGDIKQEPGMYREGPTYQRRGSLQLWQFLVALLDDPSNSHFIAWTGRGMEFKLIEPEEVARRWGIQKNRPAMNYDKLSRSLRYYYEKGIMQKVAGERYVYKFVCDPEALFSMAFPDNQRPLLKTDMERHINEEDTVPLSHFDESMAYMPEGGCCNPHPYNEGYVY
ELF4, sequence (Q99607 whole entry): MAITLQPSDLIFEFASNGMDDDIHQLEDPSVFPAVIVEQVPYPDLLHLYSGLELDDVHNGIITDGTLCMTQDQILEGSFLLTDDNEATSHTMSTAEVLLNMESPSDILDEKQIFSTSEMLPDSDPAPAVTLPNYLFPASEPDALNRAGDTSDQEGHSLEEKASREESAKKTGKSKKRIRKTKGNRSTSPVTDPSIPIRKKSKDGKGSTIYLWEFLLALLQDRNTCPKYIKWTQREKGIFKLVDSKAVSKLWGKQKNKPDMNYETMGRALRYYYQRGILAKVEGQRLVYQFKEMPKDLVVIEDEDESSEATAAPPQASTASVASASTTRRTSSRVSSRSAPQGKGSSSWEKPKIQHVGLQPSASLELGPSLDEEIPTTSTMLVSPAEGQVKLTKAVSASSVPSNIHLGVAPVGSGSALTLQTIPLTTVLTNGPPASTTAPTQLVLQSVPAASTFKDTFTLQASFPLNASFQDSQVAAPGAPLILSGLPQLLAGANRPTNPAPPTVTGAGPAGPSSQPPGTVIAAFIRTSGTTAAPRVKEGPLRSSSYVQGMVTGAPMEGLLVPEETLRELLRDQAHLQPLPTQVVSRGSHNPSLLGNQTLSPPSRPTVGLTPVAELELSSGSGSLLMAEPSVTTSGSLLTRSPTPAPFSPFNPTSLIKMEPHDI
HSF1, sequence (Q00613 whole entry): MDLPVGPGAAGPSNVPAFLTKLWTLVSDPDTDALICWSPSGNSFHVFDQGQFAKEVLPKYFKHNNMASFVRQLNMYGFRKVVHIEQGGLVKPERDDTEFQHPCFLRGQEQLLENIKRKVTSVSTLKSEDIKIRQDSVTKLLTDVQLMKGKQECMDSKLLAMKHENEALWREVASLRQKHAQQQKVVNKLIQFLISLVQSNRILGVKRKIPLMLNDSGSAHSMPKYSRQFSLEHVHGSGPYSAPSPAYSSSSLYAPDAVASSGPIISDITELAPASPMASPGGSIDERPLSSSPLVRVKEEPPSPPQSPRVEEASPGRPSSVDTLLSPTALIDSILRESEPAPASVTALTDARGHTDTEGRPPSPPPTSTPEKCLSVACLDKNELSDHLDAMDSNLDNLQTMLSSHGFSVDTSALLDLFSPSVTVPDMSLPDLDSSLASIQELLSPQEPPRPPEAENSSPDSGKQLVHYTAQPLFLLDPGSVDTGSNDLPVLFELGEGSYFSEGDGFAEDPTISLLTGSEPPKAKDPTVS
ETV5, sequence (P41161 whole entry): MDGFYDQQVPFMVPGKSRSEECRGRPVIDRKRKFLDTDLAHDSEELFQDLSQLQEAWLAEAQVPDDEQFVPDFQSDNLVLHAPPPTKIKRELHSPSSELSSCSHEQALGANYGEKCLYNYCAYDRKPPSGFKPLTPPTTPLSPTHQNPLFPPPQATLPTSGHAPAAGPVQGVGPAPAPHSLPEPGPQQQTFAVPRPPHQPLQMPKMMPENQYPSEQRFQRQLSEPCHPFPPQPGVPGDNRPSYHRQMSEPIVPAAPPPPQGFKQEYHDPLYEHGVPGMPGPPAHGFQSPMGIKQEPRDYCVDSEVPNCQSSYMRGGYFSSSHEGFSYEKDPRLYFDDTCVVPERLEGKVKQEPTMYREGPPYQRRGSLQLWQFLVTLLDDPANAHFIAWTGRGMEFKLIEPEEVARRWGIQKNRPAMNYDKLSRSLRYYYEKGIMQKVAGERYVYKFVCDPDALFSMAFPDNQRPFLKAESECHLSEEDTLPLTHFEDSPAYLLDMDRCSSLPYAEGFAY

Turning to GCTAAT, the binding signal is 1.18 fold enrichment (6-mer frequency, TF over GST control) with FEV; 1.11 fold enrichment (6-mer frequency, TF over GST control) with ETV5; 1.72 fold enrichment (6-mer frequency, TF over GST control) in the test with HSF1; 1.23 fold enrichment (6-mer frequency, TF over GST control) with SPIC; 1.27 fold enrichment (6-mer frequency, TF over GST control) with ELF4; 1.22 fold enrichment (6-mer frequency, TF over GST control) in the test with ELK4. The binding signal with ETV2 is 1.24 fold enrichment (6-mer frequency, TF over GST control); with ELF3 it was 1.22 fold enrichment (6-mer frequency, TF over GST control); with CRX, 2.56 fold enrichment (6-mer frequency, TF over GST control); in the test with ETV1, 1.14 fold enrichment (6-mer frequency, TF over GST control); with ERF, 1.23 fold enrichment (6-mer frequency, TF over GST control); in the test with ETV3L it was 1.13 fold enrichment (6-mer frequency, TF over GST control). The binding signal with ETS2 is 1.24 fold enrichment (6-mer frequency, TF over GST control); in the test with SPDEF it was 1.03 fold enrichment (6-mer frequency, TF over GST control); with ETV7, 1.23 fold enrichment (6-mer frequency, TF over GST control); with ELF5, 1.07 fold enrichment (6-mer frequency, TF over GST control); in the test with ETV3, 1.2 fold enrichment (6-mer frequency, TF over GST control); with ETV6 it was 1.17 fold enrichment (6-mer frequency, TF over GST control).

(Values after PMC7862700, “An all-to-all approach to the identification of sequence-specific readers for epigenetic DNA modifications on cytosine”.)
